This note sets out measurements from PubChem BioAssay (EPA / NIEHS).

Where “and” joins values, the source holds several entries; their conditions need not be identical. Equal entries are not always repeated. Calls of active or inactive are those of the source. How the source made its calls: active means hit-call score of the fitted dose curve at least 0.9, where 1 is the maximum; inactive means score below 0.9.

Read-out in test [1]: Intercellular Adhesion Molecule 1 (ICAM1), ICAM1 (gene 3383)
Nature of the test: BSK_BF4T_ICAM1: BioMAP Diversity Plus: BF4T Assay for Intercellular Adhesion Molecule 1 (ICAM1) Biomarker Activity (AID 2284260). Particulars: primary human bronchial epithelial cells with fibroblasts. The method, boiled down: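 ICAM-1 levels measured by ELISA after 24 h chemical treatment of bronchial epithelial cell/dermal fibroblast co-cultures, read against DMSO baseline. Overt cytotoxicity checked in parallel cultures by sulforhodamine B staining.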

Read-out in test [2]: CD90, THY1 (gene 7070)
As to the kind of experiment: BSK_BF4T_CD90: BioMAP Diversity Plus: BF4T Assay for CD90 Biomarker Activity (AID 2284262). Particulars: primary human bronchial epithelial cells with fibroblasts. In a few lines:
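CD90 levels by ELISA after 24 h treatment of human bronchial epithelial cell/dermal fibroblast cultures, analysed versus DMSO. Overt cytotoxicity checked in parallel cultures by sulforhodamine B staining.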

Read-out in test [3]: Interleukin-1 alpha (IL1a), IL1A (gene 3552)
As to the kind of experiment: BSK_BF4T_IL1a: BioMAP Diversity Plus: BF4T Assay for Interleukin-1 alpha (IL1a) Biomarker Activity (AID 2284264). Particulars: primary human bronchial epithelial cells with fibroblasts. The method, boiled down: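 ELISA read-out of IL-1α from bronchial epithelial cell/dermal fibroblast co-cultures 24 h after compound addition. Increases scored against DMSO negative control. Cytotoxicity monitored by sulforhodamine B staining of parallel cultures.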

Read-out in test [4]: KRT18 (gene 3875)
As to the kind of experiment: BSK_BF4T_Keratin818: BioMAP Diversity Plus: BF4T Assay for Keratin 818 Biomarker Activity (AID 2284266). The note with it: primary human bronchial epithelial cells with fibroblasts. The method, boiled down: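 Keratin 8/18 levels quantified by ELISA after 24 h chemical treatment of bronchial epithelial cell/dermal fibroblast co-cultures, fitted in positive direction relative to DMSO. Parallel SRB staining tracks overt cytotoxicity.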

Read-out in test [5]: Matrix Metallopeptidase 1 (MMP1), MMP1 (gene 4312)
Nature of the test: BSK_BF4T_MMP1: BioMAP Diversity Plus: BF4T Assay for Matrix Metallopeptidase 1 (MMP1) Biomarker Activity (AID 2284270). The note with it: primary human bronchial epithelial cells with fibroblasts. In a few lines: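 MMP-1 quantified by ELISA in primary human bronchial epithelial/dermal fibroblast co-cultures, 24 hours post-dosing, with DMSO as baseline; parallel sulforhodamine B staining (560 nm) tracks overt cytotoxicity.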

Read-out in test [6]: Matrix Metallopeptidase 3 (MMP3), MMP3 (gene 4314)
Nature of the test: BSK_BF4T_MMP3: BioMAP Diversity Plus: BF4T Assay for Matrix Metallopeptidase 3 (MMP3) Biomarker Activity (AID 2284271). Particulars: primary human bronchial epithelial cells with fibroblasts. The method, boiled down:
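MMP-3 level read by ELISA after 24 h chemical exposure of bronchial epithelial cell/dermal fibroblast co-cultures, fitted upward relative to DMSO. Parallel cultures stained with 0.1% SRB after TCA fixation gauge overt cytotoxicity.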

Read-out in test [7]: Tissue plasminogen activator (tPA), PLAT (gene 5327)
As to the kind of experiment: BSK_BF4T_tPA: BioMAP Diversity Plus: BF4T Assay for Tissue plasminogen activator (tPA) Biomarker Activity (AID 2284272). The note with it: primary human bronchial epithelial cells with fibroblasts. In a few lines:
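tPA level quantified by ELISA at 24 h post-treatment in bronchial epithelial/dermal fibroblast co-cultures, gain of signal scored against DMSO baseline. Parallel cultures stained with 0.1% SRB (560 nm) to flag overt cytotoxicity.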

Read-out in test [8]: Plasminogen Activator Inhibitor-1 (PAI1), SERPINE1 (gene 5054)
Nature of the test: BSK_BF4T_PAI1: BioMAP Diversity Plus: BF4T Assay for Plasminogen Activator Inhibitor-1 (PAI1) Biomarker Activity (AID 2284273). Particulars: primary human bronchial epithelial cells with fibroblasts. In a few lines:
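PAI-1 levels quantified by ELISA 24 h post-dosing in bronchial epithelial cell plus dermal fibroblast cultures. Signal gain referenced to DMSO baseline. Sulforhodamine B total-protein staining of parallel wells checked cytotoxicity.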

A short description of test [9]: BSK_BF4T_SRB: Viability Assessment in the BioMAP Diversity Plus: BF4T Assay (AID 2284274). The note with it: primary human bronchial epithelial cells with fibroblasts. In a few lines: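 Cytotoxicity measured as total protein: cells fixed with 10% TCA, stained with 0.1% SRB, read at 560 nm. Bronchial epithelial/dermal fibroblast co-culture, 24 h after dosing, with positive-direction fitting relative to DMSO.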

Read-out in test [10]: urokinase Plasminogen Activator (uPA), PLAU (gene 5328)
Nature of the test: BSK_BF4T_uPA: BioMAP Diversity Plus: BF4T Assay for urokinase Plasminogen Activator (uPA) Biomarker Activity (AID 2284275). Particulars: primary human bronchial epithelial cells with fibroblasts. The method, boiled down: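 uPA levels measured by ELISA at 24 hours in BF4T cultures (bronchial epithelial cells plus dermal fibroblasts) and compared with DMSO; cytotoxicity tracked in parallel cultures by sulforhodamine B staining.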

Read-out in test [11]: Matrix Metallopeptidase 9 (MMP9), MMP9 (gene 4318)
Nature of the test: BSK_BF4T_MMP9: BioMAP Diversity Plus: BF4T Assay for Matrix Metallopeptidase 9 (MMP9) Biomarker Activity (AID 2284276). The note with it: primary human bronchial epithelial cells with fibroblasts. In a few lines:
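MMP-9 levels were measured by ELISA after 24 h exposure of bronchial epithelial cell/dermal fibroblast co-cultures, with DMSO as baseline. Parallel cultures were stained with 0.1% SRB after TCA fixation, read at 560 nm, to flag overt cytotoxicity.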

Read-out in test [12]: Vascular cell adhesion molecule 1 (VCAM1), VCAM1 (gene 7412)
Nature of the test: BSK_IMphg_VCAM1: BioMAP Diversity Plus: IMphg Assay for Vascular cell adhesion molecule 1 (VCAM1) Biomarker Activity (AID 2284286). Particulars: primary human endothelial cells with macrophages. In a few lines: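 ELISA read-out of VCAM-1 on venular endothelial cell/macrophage co-cultures at 24 h post-treatment, with DMSO as baseline and positive-direction fitting. Parallel sulforhodamine B total-protein staining (560 nm) served as the overt cytotoxicity measure.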

Read-out in test [13]: CD40, CD40 (gene 958)
Nature of the test: BSK_IMphg_CD40: BioMAP Diversity Plus: IMphg Assay for CD40 Biomarker Activity (AID 2284288). The note with it: primary human endothelial cells with macrophages. The method, boiled down: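 ELISA read-out of cell-surface CD40 at 24 h in human venular endothelial cell/macrophage co-cultures. Activity fitted in the positive direction against DMSO; parallel SRB staining (560 nm) gauges overt cytotoxicity.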

Read-out in test [14]: E-selectin (Homo sapiens) (UniProt P16581)
As to the kind of experiment: BSK_IMphg_ESelectin: BioMAP Diversity Plus: IMphg Assay for Eselectin Biomarker Activity (AID 2284291). The note with it: primary human endothelial cells with macrophages. In a few lines: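 Analysed against DMSO baseline in the positive fitting direction, this endpoint is an ELISA read of E-selectin. It comes from human venular endothelial cells co-cultured with macrophages, sampled 24 h post-dose.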

A short description of test [15]: BSK_IMphg_SRB: Viability Assessment in the BioMAP Diversity Plus: IMphg Assay (AID 2284292).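 Further: measured one day after compound addition.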 Particulars: primary human endothelial cells with macrophages. The method, boiled down:
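SRB viability endpoint: cultures of human endothelial cells plus macrophages fixed with 10% TCA, stained with 0.1% SRB, read at 560 nm 24 h post-dosing. Only gain-of-signal fitted, relative to DMSO.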

Read-out in test [16]: Macrophage colony-stimulating factor (MCSF), CSF1 (gene 1435)
Nature of the test: BSK_IMphg_MCSF: BioMAP Diversity Plus: IMphg Assay for Macrophage colony-stimulating factor (MCSF) Biomarker Activity (AID 2284293). The note with it: primary human endothelial cells with macrophages. In a few lines:
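M-CSF was measured by ELISA in human venular endothelial cell/macrophage co-cultures dosed for 24 hours. Sulforhodamine B staining of parallel cultures assessed cytotoxicity; data fitted against DMSO baseline.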

Read-out in test [17]: Interleukin-10 (IL10), IL10 (gene 3586)
Nature of the test: BSK_IMphg_IL10: BioMAP Diversity Plus: IMphg Assay for Interleukin-10 (IL10) Biomarker Activity (AID 2284294). Particulars: primary human endothelial cells with macrophages. The method, boiled down: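 IL-10 read by ELISA after 24 h chemical exposure of primary human venular endothelial cell/macrophage cocultures, with DMSO as baseline. Parallel SRB staining (560 nm) gauged overt cytotoxicity.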

Test [18] in a line: BSK_IMphg_SRB.Mphg: Macrophage Viability Assessment in the BioMAP Diversity Plus: IMphg Assay (AID 2284295). Particulars: primary human endothelial cells with macrophages. In a few lines:
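Cytotoxicity read-out: parallel cultures fixed with 10% TCA, stained with 0.1% sulforhodamine B, read at 560 nm. System combines venular endothelium and macrophages; sampled 24 h post-dosing, fitted positively relative to DMSO control.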

In test [19] the test system is TTR (gene 7276). Nature of the test: CCTE_GLTED_hTTR_0.5uM: CCTE's human Transthyretin (hTTR) Inhibition Assay, with 0.5uM TTR, Great Lakes Toxicology and Ecology Division (GLTED) Lab (AID 2284320). In a few lines: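 Probe (ANSA) displacement from 0.5 uM human transthyretin was followed by fluorescence (ex 380, em 475) after a 2 h incubation with chemical. Activity was scored as signal loss and fitted positively relative to DMSO.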

Test [20] is described as follows: CCTE_Padilla_ZF_Score.Craniofacial: CCTE's 144 Hour Post-fertilization zebrafish Assay Score for Craniofacial Malformation, Padilla Lab (AID 2284405). The method, boiled down:
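Craniofacial defects were scored at 6 dpf by two blinded observers using stereomicroscopy. Exposure of wild-type embryos began at 6–8 hpf in sealed wells of 10% Hanks' solution at 26C, with chemical removed by rinsing at 5 dpf.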

Chain of E-selectin (Homo sapiens) (P16581 whole entry, looked up): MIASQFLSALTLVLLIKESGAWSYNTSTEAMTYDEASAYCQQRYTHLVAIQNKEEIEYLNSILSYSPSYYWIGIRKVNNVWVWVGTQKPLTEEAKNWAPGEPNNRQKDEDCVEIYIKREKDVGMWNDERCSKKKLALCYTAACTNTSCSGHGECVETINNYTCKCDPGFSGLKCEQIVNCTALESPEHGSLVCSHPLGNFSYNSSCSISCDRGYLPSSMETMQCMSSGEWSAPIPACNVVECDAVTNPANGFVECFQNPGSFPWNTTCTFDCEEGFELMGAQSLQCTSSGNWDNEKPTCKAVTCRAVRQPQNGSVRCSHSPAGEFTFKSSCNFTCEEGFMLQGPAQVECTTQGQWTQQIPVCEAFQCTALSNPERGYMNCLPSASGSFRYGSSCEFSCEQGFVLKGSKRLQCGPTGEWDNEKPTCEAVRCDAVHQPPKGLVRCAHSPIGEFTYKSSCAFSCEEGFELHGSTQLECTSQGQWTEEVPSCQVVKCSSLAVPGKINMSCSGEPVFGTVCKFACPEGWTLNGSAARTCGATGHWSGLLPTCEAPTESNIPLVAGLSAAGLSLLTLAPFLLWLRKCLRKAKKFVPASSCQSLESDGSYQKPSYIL

A word on the AC50: it is the concentration at which the activity in the assay is half-maximal. In the case of `OC(C(F)(F)F)(C(F)(F)F)C(O)(C(F)(F)F)C(F)(F)F`, the result in test [1], in test [2], in [3], in test [4], in test [5] and in [6] was inactive. Further, the outcome in test [7], in test [9], in test [10] and in test [11] was inactive. Moreover, the AC50 in test [8] was 14.4 µM (active) and 8.31 µM (active); in [12] it was 23.6 µM (active) and 22.1 µM (active); in [13], 23 µM (active) and 21.1 µM (active); in test [14], 22 µM (active) and 30 µM (active); in [15], 34.1 µM (active) and 34.8 µM (active); in test [16] it was 20 µM (active) and 8.19 µM (active). The AC50 is 23.6 µM (active) and 21.1 µM (active) in test [17]; 41.5 µM (active) and 37.7 µM (active) in test [18]; 11 µM (active) in test [19]; 2.57 µM (active) in test [20].
